# Reference: PubChem BioAssay (EPA / NIEHS)
# Records with an inconclusive call do not appear. Activity calls are given as the source filed them. How the source made its calls: active means hit-call score of the fitted dose curve at least 0.9, where 1 is the maximum; inconclusive means response in the unintended direction; inactive means score below 0.9.
# Experiments:
# [1] = target: Sodium channel protein type 1 subunit alpha (Rattus norvegicus) (UniProt P04774); assay: NVS_IC_rNaCh_site2: NovaScreen (NVS) Ion Channel Assay for rat Sodium Channel, Site 2 (NaCh) (AID 2283322);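 further: hit means loss of radioligand binding signal relative to DMSO so AC50 marks displacement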
# Outline: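 Membranes: rat forebrain. Format: competitive radioligand displacement, filter separation, scintillation readout, 1 h exposure. Primary screen in duplicate at 25 uM; actives retested in concentration series.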
# [2] = target: human Peripheral-type Benzodiazepine Receptor (PBR), TSPO (gene 706) (UniProt P30536); assay: NVS_MP_hPBR: NovaScreen (NVS) Membrane Protein Assay for human Peripheral-type Benzodiazepine Receptor (PBR) (AID 2283331);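 further: hits reduce radioligand binding relative to DMSO baseline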
# Sequence of human Peripheral-type Benzodiazepine Receptor (PBR), TSPO (gene 706) (P30536 whole entry, looked up): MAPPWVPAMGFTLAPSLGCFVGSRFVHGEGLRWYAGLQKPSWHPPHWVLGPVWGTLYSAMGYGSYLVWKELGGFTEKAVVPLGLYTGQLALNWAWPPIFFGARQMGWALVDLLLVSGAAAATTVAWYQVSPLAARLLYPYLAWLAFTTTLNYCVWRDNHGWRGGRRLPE
# Outline: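 Radioligand displacement on human colonic cell membranes, 1 h incubation; bound radioactivity by filtration and scintillation counting. Primary screen in duplicate at 25 uM single concentration, actives followed up in concentration series; loss of binding versus DMSO.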
# [3] = target: human Serotonin, 5-Hydroxytryptamine Receptor 3 (5HT3), HTR3A (gene 3359) (UniProt P46098); assay: NVS_LGIC_h5HT3: NovaScreen (NVS) Ligand-Gated Ion Channel Assay for human Serotonin, 5-Hydroxytryptamine Receptor 3 (5HT3) (AID 2283325)
# Sequence of human Serotonin, 5-Hydroxytryptamine Receptor 3 (5HT3), HTR3A (gene 3359) (P46098 whole entry, looked up): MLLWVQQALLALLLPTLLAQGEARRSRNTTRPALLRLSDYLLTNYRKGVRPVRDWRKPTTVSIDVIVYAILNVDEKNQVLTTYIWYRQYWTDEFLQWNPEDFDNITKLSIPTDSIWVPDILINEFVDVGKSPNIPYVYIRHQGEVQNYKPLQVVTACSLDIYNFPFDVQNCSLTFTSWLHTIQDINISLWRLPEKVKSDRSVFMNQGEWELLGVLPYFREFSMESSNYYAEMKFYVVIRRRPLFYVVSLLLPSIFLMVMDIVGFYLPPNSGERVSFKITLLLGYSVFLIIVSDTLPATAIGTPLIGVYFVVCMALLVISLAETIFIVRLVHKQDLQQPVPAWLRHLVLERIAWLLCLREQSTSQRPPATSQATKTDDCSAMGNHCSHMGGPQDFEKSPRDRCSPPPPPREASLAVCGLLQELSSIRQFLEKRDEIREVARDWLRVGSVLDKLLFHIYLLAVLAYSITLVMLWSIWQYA
# Outline: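 Radioligand displacement binding to human 5-HT3 from HEK293 membranes, read by filter-based scintillation counting after 1 h. Screen at 25 uM in duplicate; chemicals passing threshold were retested in concentration-response up to 50 uM.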
# [4] = target: rat Serotonin, 5-Hydroxytryptamine Receptor (5HT), Non-Selective Binding, Htr1a (gene 24473) (UniProt P19327); assay: NVS_GPCR_r5HT_NonSelective: NovaScreen (NVS) G Protein-Coupled Receptor Assay for rat Serotonin, 5-Hydroxytryptamine Receptor (5HT), Non-Selective Binding (AID 2283295)
# Sequence of rat Serotonin, 5-Hydroxytryptamine Receptor (5HT), Non-Selective Binding, Htr1a (gene 24473) (P19327 whole entry, looked up): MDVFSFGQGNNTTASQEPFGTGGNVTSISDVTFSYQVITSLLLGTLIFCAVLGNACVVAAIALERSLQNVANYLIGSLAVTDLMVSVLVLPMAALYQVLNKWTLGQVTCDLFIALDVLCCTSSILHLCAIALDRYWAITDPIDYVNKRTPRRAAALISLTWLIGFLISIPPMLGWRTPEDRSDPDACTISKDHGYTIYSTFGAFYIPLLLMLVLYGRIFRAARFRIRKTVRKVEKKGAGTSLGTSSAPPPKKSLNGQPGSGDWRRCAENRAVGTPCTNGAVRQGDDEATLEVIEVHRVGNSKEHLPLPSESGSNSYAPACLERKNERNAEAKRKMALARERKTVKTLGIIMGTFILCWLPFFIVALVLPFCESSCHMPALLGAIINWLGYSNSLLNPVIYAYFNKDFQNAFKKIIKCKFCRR
# Outline: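 Radioligand displacement on rat cortical membranes, 1 h incubation, filter-based scintillation counting. Primary duplicates at 25 uM, actives retested in concentration series; loss of signal fitted against DMSO as baseline.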
# [5] = target: rat Adrenergic, Alpha 1A Receptor (Adra1A), Adra1a (gene 29412) (UniProt P43140); assay: NVS_GPCR_rAdra1A: NovaScreen (NVS) G Protein-Coupled Receptor Assay for rat Adrenergic, Alpha 1A Receptor (Adra1A) (AID 2283296)
# Outline: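 Rat cortical membranes pretreated with chlorethyl clonidine; competitive radioligand displacement, 1 h. Filter-based scintillation counting. Primary screen in duplicate at 25 uM, actives followed in concentration series.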
# [6] = test system: rat Adrenergic, Alpha 1B Receptor (Adra1B), gene 24173; assay: NVS_GPCR_rAdra1B: NovaScreen (NVS) G Protein-Coupled Receptor Assay for rat Adrenergic, Alpha 1B Receptor (Adra1B) (AID 2283297)
# Outline: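 Rat liver membranes, radioligand displacement with filter-based scintillation detection, 1 h incubation. Primary screen in duplicate at 25 uM; actives retested in concentration series; activity relative to DMSO.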
# [7] = target: rat Adrenergic Receptor, Alpha 2 (Adra2), Non-selective Binding, Adra2a (gene 25083) (UniProt P22909); assay: NVS_GPCR_rAdra2_NonSelective: NovaScreen (NVS) G Protein-Coupled Receptor Assay for rat Adrenergic Receptor, Alpha 2 (Adra2), Non-selective Binding (AID 2283299)
# Sequence of rat Adrenergic Receptor, Alpha 2 (Adra2), Non-selective Binding, Adra2a (gene 25083) (P22909 whole entry, looked up): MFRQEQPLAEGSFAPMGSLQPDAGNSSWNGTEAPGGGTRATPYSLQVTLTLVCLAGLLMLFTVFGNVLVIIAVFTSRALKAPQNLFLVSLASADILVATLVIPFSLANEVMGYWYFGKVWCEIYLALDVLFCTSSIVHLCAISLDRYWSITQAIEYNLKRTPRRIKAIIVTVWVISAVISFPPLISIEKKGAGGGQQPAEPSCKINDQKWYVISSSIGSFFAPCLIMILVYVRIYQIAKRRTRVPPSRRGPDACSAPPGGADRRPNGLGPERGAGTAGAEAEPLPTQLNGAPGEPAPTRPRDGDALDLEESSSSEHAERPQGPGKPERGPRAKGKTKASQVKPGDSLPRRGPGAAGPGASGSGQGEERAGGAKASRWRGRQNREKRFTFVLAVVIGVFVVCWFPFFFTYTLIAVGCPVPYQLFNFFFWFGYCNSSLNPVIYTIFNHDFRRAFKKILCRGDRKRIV
# Outline: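 Rat cortical membranes, radioligand competitive displacement read by filter-based scintillation counting 1.25 hours after dosing. Primary screen in duplicate at 25 uM; actives followed up in concentration series.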
# [8] = target: rat Histamine Receptor (H3), Hrh3 (gene 85268) (UniProt Q9QYN8); assay: NVS_GPCR_rH3: NovaScreen (NVS) G Protein-Coupled Receptor Assay for rat Histamine Receptor (H3) (AID 2283303)
# Sequence of rat Histamine Receptor (H3), Hrh3 (gene 85268) (Q9QYN8 whole entry, looked up): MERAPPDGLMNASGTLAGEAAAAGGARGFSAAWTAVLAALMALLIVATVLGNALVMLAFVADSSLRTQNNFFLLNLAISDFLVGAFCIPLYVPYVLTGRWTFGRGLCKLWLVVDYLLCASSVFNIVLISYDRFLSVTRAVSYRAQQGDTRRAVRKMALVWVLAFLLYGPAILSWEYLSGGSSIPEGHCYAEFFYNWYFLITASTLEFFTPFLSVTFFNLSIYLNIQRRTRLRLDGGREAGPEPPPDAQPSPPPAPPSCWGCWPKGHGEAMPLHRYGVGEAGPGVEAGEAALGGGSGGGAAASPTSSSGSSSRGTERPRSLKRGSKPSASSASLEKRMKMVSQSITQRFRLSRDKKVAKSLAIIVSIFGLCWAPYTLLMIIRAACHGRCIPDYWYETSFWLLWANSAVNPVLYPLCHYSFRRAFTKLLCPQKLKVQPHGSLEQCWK
# Outline: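 Rat forebrain membranes incubated 1 h with compound; radioligand displacement measured by filter-based scintillation counting. Single-concentration duplicates at 25 µM, then concentration-response up to 50 µM, relative to DMSO.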
# [9] = target: Adra2b (gene 24174) (UniProt P19328); assay: NVS_GPCR_rmAdra2B: NovaScreen (NVS) G Protein-Coupled Receptor Assay for hybird cells Adrenergic, Alpha 2B Receptor (Adra2B) (AID 2283306)
# Sequence of Adra2b (gene 24174) (P19328 whole entry, looked up): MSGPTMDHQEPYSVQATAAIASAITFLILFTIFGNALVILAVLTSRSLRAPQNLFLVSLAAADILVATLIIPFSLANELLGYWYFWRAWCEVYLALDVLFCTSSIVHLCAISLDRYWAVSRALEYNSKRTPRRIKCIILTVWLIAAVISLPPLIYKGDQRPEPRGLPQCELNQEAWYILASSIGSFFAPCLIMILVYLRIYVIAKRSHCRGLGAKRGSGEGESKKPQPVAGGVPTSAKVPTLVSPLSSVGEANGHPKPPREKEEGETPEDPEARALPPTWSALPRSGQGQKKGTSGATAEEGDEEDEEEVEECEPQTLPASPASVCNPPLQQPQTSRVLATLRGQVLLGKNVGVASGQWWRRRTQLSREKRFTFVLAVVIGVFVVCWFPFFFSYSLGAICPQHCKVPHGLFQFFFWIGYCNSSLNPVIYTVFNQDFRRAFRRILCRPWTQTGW
# Outline: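 Radioligand filter-binding assay on membrane proteins from neuroglioma/blastoma hybrid cells (rodent), 1 h after dosing; scintillation counting, loss of signal vs DMSO. Primary screen in duplicate at 25 uM, actives then run in concentration series.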
# [10] = target: rat Neurokinin-1 Receptor (NK1), Tacr1 (gene 24807) (UniProt P14600); assay: NVS_GPCR_rNK1: NovaScreen (NVS) G Protein-Coupled Receptor Assay for rat Neurokinin-1 Receptor (NK1) (AID 2283309)
# Sequence of rat Neurokinin-1 Receptor (NK1), Tacr1 (gene 24807) (P14600 whole entry, looked up): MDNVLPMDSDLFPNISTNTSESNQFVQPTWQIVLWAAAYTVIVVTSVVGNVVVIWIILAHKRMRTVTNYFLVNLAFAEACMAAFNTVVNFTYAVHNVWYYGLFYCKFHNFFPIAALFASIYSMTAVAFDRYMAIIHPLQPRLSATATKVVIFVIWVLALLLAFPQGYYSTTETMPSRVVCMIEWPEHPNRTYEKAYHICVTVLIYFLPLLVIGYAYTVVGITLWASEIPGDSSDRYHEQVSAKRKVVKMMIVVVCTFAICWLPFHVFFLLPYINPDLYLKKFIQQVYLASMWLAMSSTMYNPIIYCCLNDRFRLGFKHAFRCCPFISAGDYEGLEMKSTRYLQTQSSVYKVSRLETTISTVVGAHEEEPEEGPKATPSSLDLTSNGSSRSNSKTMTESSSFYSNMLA
# Outline: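 Rat submaxillary gland membranes; radioligand displacement read by filter-based scintillation counting after 1 h. Primary screen in duplicate at 25 uM; actives retested in concentration series; loss of binding fitted versus DMSO.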
# [11] = target: rat Opioid Receptor, Non-selective Sodium (Na+) Binding, Oprm1 (gene 25601) (UniProt P33535); assay: NVS_GPCR_rOpiate_NonSelectiveNa: NovaScreen (NVS) G Protein-Coupled Receptor Assay for rat Opioid Receptor, Non-selective Sodium (Na+) Binding (AID 2283311)
# Sequence of rat Opioid Receptor, Non-selective Sodium (Na+) Binding, Oprm1 (gene 25601) (P33535 whole entry, looked up): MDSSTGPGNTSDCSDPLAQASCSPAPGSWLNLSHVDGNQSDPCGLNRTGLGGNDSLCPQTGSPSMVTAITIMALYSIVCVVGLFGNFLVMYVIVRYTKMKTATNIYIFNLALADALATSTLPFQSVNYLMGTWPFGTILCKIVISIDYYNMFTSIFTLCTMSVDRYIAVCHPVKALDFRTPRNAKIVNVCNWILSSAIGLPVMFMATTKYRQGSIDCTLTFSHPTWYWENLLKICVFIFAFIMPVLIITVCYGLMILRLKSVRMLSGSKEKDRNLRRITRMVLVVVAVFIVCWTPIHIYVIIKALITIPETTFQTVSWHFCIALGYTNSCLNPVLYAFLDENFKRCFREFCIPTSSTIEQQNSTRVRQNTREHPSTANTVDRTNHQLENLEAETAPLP
# Outline: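 Rat forebrain membranes, radioligand displacement with filter scintillation counting, 1.5 h incubation. Screened in duplicate at 25 µM; hits then run in concentration-response up to 50 µM; loss of binding fitted versus DMSO.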
# [12] = target: rat Opioid Receptor, Non-selective Binding, Oprm1 (gene 25601) (UniProt P33535); assay: NVS_GPCR_rOpiate_NonSelective: NovaScreen (NVS) G Protein-Coupled Receptor Assay for rat Opioid Receptor, Non-selective Binding (AID 2283318)
# Sequence of rat Opioid Receptor, Non-selective Binding, Oprm1 (gene 25601) (P33535 whole entry, looked up): as above
# Outline: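 Rat forebrain membranes, cell-free radioligand binding with filter-based scintillation counting, read 1.5 h after dosing. Primary screen in duplicate at 25 uM; actives retested in concentration series. Loss of signal versus DMSO baseline scored.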
# [13] = test system: NCBI gene 24521; assay: NVS_IC_rKATPCh: NovaScreen (NVS) Ion Channel Assay for rat Potassium Channel, ATP-Sensitive (KATPCh) (AID 2283319)
# Outline: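 Rat cortical membranes; radioligand binding at ATP-sensitive K channel site, filter-based scintillation counting 2 h after dosing. Single-point duplicate screen at 25 uM, hits rerun in concentration-response up to 50 uM; loss of signal versus DMSO.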
# [14] = target: rat Gamma-Aminobutyric Acid Type A Receptor, Non-Selective (GABAR-NonSelective), Gabra1 (gene 29705) (UniProt P62813); assay: NVS_LGIC_rGABAR_NonSelective: NovaScreen (NVS) Ligand-Gated Ion Channel Assay for rat Gamma-Aminobutyric Acid Type A Receptor, Non-Selective (GABAR-NonSelective) (AID 2283326)
# Sequence of rat Gamma-Aminobutyric Acid Type A Receptor, Non-Selective (GABAR-NonSelective), Gabra1 (gene 29705) (P62813 whole entry, looked up): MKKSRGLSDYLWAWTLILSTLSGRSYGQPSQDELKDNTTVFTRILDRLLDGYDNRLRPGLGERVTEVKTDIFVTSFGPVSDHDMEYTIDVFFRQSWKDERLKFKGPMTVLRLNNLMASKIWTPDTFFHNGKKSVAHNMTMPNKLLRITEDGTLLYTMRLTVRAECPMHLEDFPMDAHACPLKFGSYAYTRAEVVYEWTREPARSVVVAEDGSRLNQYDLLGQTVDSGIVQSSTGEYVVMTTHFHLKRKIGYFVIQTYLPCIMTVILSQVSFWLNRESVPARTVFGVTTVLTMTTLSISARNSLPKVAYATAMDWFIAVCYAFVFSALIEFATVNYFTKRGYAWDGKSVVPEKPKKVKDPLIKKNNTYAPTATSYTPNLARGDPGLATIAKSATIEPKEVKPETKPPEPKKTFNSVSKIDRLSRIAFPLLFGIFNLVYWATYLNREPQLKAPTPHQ
# Outline: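 Radioligand displacement on rat whole-brain extract, 1 h, filter scintillation readout; signal loss fitted versus DMSO. Primary screen in duplicate at 25 uM; hits (e.g. ≥30% inhibition) retested in concentration-response up to 50 uM.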
# [15] = target: rat Neonicotinoid receptor (NNR), Chrna7 (gene 25302) (UniProt Q05941); assay: NVS_LGIC_rNNR_BungSens: NovaScreen (NVS) Ligand-Gated Ion Channel Assay for rat Neonicotinoid receptor (NNR) (AID 2283315)
# Outline: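 Radioligand displacement binding on rat cortical membranes, 2.5 h incubation, filtration and scintillation counting. Loss of specific binding fitted relative to DMSO.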
# [16] = target: rat Thyrotropin Releasing Hormone Receptor (TRH), Trhr (gene 25570) (UniProt Q01717); assay: NVS_GPCR_rTRH: NovaScreen (NVS) G Protein-Coupled Receptor Assay for rat Thyrotropin Releasing Hormone Receptor (TRH) (AID 2283329);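 further: hit means lower bound tracer signal versus DMSO baseline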
# Sequence of rat Thyrotropin Releasing Hormone Receptor (TRH), Trhr (gene 25570) (Q01717 whole entry, looked up): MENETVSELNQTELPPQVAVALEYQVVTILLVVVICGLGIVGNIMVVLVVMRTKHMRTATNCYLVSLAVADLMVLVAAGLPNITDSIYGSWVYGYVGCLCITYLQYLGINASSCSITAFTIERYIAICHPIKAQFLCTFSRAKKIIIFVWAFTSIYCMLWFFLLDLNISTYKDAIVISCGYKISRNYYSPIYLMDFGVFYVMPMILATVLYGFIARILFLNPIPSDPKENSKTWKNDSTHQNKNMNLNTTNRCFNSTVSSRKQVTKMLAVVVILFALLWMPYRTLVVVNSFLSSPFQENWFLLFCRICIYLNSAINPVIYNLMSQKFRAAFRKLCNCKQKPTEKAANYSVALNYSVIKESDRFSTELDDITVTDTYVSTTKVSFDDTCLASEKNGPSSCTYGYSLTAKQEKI
# Outline: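 Rat forebrain membranes; radioligand displacement at TRH receptor by filter-based scintillation counting, read 4 h after dosing. Duplicate single-point screen at 25 uM, actives rerun in concentration series; loss of signal relative to DMSO.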
compound,measurement,setting,value
Clc1ccc(Nc2nnc(Cc3ccncc3)c3ccccc23)cc1,AC50,[1],2.08 µM (active)
same,AC50,[2],1.95 µM (active)
CCCCC(CC)C(=O)O (centres undefined),outcome,[3],inactive
N=C(N)c1ccc(OCCCCCOc2ccc(C(=N)N)cc2)cc1,AC50,[4],14 µM (active)
same,AC50,[5],1.32 µM (active)
same,AC50,[6],1.06 µM (active)
same,AC50,[7],3.49 µM (active)
same,AC50,[8],0.362 µM (active)
same,AC50,[9],9.06 µM (active)
same,outcome,[10],inactive
same,AC50,[11],18.4 µM (active)
same,AC50,[12],5.6 µM (active)
same,outcome,[13],inactive
same,AC50,[1],16.1 µM (active)
same,outcome,[14],inactive
CC1CNCC(C)O1 (centres undefined),AC50,[15],25 µM (active)
C=CC(=O)OCCN(CC)CC,outcome,[1],inactive
CCCCc1ccc2ccccc2c1S(=O)(=O)O,outcome,[16],inactive
CCCCCCCCCCCCCCCCCC[N+](C)(C)Cc1ccccc1,outcome,[1],inactive
same,outcome,[2],inactive
CCc1ccccc1O,outcome,[16],inactive
CCCCCC(C)OC(=O)COc1ccc(Cl)c2cccnc12 (centres undefined),AC50,[2],4.96 µM (active)
CN(C)CCOC(c1ccccc1)c1ccccc1,AC50,[4],7.06 µM (active)
same,AC50,[6],9.65 µM (active)
same,AC50,[7],8.43 µM (active)
same,outcome,[8],inactive
same,AC50,[9],3.12 µM (active)
same,outcome,[11],inactive
same,AC50,[12],7 µM (active)
same,AC50,[1],3.25 µM (active)
CCOC(=O)CN[C@@H](C(=O)N1CC[C@H]1C(=O)NCc1ccc(/C(N)=N/O)cc1)C1CCCCC1,AC50,[1],0.00287 µM (active)
same,AC50,[2],1.25 µM (active)
CCc1cccc(CC)c1N(COC)C(=O)CS(=O)(=O)O,outcome,[1],inactive
CC(C)c1c(C(=O)Nc2ccccc2)c(-c2ccccc2)c(-c2ccc(F)cc2)n1CC[C@@H](O)C[C@@H](O)CC(=O)O,AC50,[2],11.2 µM (active)
